57 compounds from PubChem BioAssay AID488969 (Vanderbilt High Throughput Screening Facility, 2010) can be followed below.

Whole data set: some 110,000 compounds, median “z-score” near -0.1, cut for the highest 2% near 2. Only a selection was taken, and the highest values are over-represented in it overall. The source made the active and inactive calls.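 Rule for the calls: active = z-score in the third read window above 3 or below -3; inactive = the rest.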

Chain of Metabotropic glutamate receptor 8 (Rattus norvegicus) (P70579 whole entry, looked up): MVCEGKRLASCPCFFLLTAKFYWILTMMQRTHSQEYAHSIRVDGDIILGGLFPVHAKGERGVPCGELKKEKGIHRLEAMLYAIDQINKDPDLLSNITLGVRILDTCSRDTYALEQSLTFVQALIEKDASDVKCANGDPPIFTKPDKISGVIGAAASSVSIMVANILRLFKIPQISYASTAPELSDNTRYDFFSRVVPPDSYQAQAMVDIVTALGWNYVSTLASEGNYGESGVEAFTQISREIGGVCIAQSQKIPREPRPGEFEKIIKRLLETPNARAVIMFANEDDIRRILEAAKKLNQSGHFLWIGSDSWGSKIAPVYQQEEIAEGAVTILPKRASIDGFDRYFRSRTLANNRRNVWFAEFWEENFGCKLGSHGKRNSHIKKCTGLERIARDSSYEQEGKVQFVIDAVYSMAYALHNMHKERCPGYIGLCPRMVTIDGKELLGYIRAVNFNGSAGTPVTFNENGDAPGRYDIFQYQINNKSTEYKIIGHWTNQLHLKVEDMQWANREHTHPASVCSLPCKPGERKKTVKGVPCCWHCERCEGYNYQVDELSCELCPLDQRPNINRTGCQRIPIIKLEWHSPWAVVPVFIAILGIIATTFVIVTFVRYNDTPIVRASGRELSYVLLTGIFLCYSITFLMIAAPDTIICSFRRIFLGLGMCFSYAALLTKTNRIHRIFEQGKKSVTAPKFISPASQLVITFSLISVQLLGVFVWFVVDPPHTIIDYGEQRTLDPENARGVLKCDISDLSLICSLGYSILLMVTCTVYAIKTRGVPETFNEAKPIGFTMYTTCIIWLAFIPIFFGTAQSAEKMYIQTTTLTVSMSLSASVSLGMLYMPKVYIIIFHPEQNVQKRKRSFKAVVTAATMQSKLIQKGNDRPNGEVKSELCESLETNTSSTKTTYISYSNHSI

The assay addresses Metabotropic glutamate receptor 8 (Rattus norvegicus) (UniProt P70579). As to the kind of experiment: rat mGluR8 modulators via GIRK flux, primary screen, cell-based, thallium flux, HTS (AID 488969). The settings on record: HEK293 rat mGluR8, GIRK (G protein-gated inwardly rectifying potassium channel) thallium flux, FluoZin2; at 10 µM; stronger effect = higher value; submaximal glutamate (EC20) added with thallium.
The compound `O=C(CSCc1cnn(-c2ccccc2)c1-n1cccc1)NCc1ccc2c(c1)OCO2` registered a z-score of 0.533.
In turn, `O=C(NCC1CCCO1)C1CCN(S(=O)(=O)c2cccc3cccnc23)CC1` (configuration not stated) yielded a z-score of -0.104.
The compound `CCCOc1ccccc1N/C(=N/c1nc(C)cc(C)n1)NC(=O)COc1ccc(OC)cc1` gave a z-score of 0.266.
Take `CCc1nc(NCc2ccco2)c2oc3ccccc3c2n1`: the z-score is -0.48.
The result for `Cc1cccc(NC(=O)CSc2nc(N)cc(N)n2)c1` reads -0.298.
As to `O=C(CN1C(=O)c2ccccc2C1=O)N1CCN(c2ccccn2)CC1`, the z-score is -0.293.
Regarding `CCOC(=O)Cc1csc(NC(=O)CSc2nnc(C(C)C)n2CC)n1`, the z-score is 0.0208.
Turning to `COc1cccc(/C=N/NC(=O)C(=O)N2CCCC2)c1OC`, the z-score was -0.494.
Take `CN(C)C(CNC(=O)CCCc1c[nH]c2ccccc12)c1ccco1` (configuration not stated): the z-score was determined as -0.0945.
Then `CC(C)C(=O)Nc1ccc(C(=O)N2CCN(C(=O)c3ccco3)CC2)cc1`, with 0.196; and `COc1ccccc1S(=O)Cc1ccc(C(=O)NCc2ccccc2Cl)o1` (configuration not stated), with -0.228; and `O=C(Nc1cccc(Cl)c1)Nc1nccs1`, with 10.2 (active).
`N/C(=N\OC(=O)c1ccc(Cl)c(Cl)c1)c1cccnc1` came in with a z-score of -0.145.
As for `COC(=O)Sc1nc(N2CCOCC2)c2c(c1C#N)CC(C)(C)OC2`, the z-score turned out to be -2.52.
As for `Cc1ccc(CNC(=O)COc2ccccc2-c2ccccc2)cc1`, the z-score was -0.0564.
`O=C(CCc1ccccc1)NC(=S)Nc1cccc(Br)c1` came in with a z-score of 0.0148.
Turning to `CCc1ccc2c(c1)c(N=NC1=NC(=O)CS1)c(O)n2CC`, the z-score stood at 2.98.
The compound `CC(=O)Nc1ccc(S(=O)(=O)N(C)CC(=O)OCC(=O)Nc2cccnc2Cl)cc1` gave a z-score of -0.172.
Then `COC(=O)c1sccc1NC(=O)Cc1ccc(Br)cc1`, with -0.0914; and `COc1cc(/C=C2\SC(=S)N(Nc3ncc(C(F)(F)F)cc3Cl)C2=O)ccc1O`, with 1.29; and `O=C(CSc1nc2ccccc2[nH]1)Nc1ccc2c(c1)CCC2`, with -0.809.
As to `COc1ccc(NC(=O)N2CC(C)OC(C)C2)cc1OC` (configuration not stated), the z-score was -0.307.
Then `COc1ccc(CN(C(=O)c2ccco2)c2ccc(Br)cc2)cc1OC`, with -0.544.
`C=C(C)C1CC=C(C)/C(=N/NC(=O)COc2ccccc2C)C1` (configuration not stated) yielded a z-score of 1.
`Cc1cc(C)cc(C(=O)N2CCCCCC2)c1` gave a z-score of 0.076.
On to `COc1cc(-c2nc3ccccc3c(=O)n2N)cc(OC)c1OC`, for which the z-score was -0.0215.
The compound `COc1ccccc1OCc1ccc(C(=O)Nc2ccccc2F)cc1` showed a z-score of -0.156.
On to `CC(C)Oc1cccc(C(=O)NC(=S)Nc2cccc(C(F)(F)F)c2)c1`, for which the z-score is 0.755.
In turn, `O=C(Cn1nnc(-c2ccccc2)n1)Nc1ccc2c(c1)OCO2` returned a z-score of 0.199.
In the case of `Oc1c(C=NCc2ccncc2)sc2ccccc12`, the z-score was determined as 2.11.
`COc1ccc(Nc2nc(N3CCCCC3)nc3ccccc23)c(OC)c1`: the z-score came out at 2.6.
Compound `CCCCC1S/C(=N/N=C/c2ccc(OC)cc2)N(Cc2ccc(OC)cc2)C1=O` (configuration not stated) displayed a z-score of -0.524.
Consider `CCCCn1c(O)c(N=Nc2ccccn2)c2ccccc21`, for which the z-score came out at 2.97.
Take `FC(F)Sc1ccc(NC(=S)NC2CCCCC2)cc1`: the z-score was -0.326.
For `O=C(CCCc1nc(-c2ccc(Cl)cc2)no1)N1CCOCC1`, the z-score is 3.9 (active).
`Cc1nc2cc(N3CCCCC3)c(NC(=O)c3ccncc3)cc2c(=O)n1Cc1ccc(Cl)cc1` had a z-score of -0.37.
As to `CCC(Sc1ncnc2sc(C)c(C)c12)C(=O)OC` (configuration not stated), the z-score was -0.469.
Take `C(/C=C/C=C/Nc1ccccc1)=Nc1ccccc1`: the z-score is 16.2 (active).
Then `COC(=O)c1sccc1NC(=O)CSc1ccccc1NS(=O)(=O)c1ccccc1Cl`, with 3.17 (active).
In turn, `Cc1ccccc1OCc1nc2ccccc2c(=O)n1/N=C/c1cccc([N+](=O)[O-])c1` came in with a z-score of -0.0563.
Compound `Cn1nc(C(=O)NCc2ccccn2)c2ccccc2c1=O` yielded a z-score of -0.406.
In turn, `CCN1/C(=C2\C(=O)N(C)C(=S)N2C)C=Cc2ccccc21` yielded a z-score of -0.543.
On to `Cc1ccc(C(=O)c2cn[nH]c2-c2cc(Cl)ccc2O)cc1`, for which the z-score was -0.48.
The result for `c1ccc(-n2nnnc2NC2CCCCC2)cc1` reads -0.018; that for `C=CCn1c(-c2cccs2)nc2ccccc21`, 3.14 (active).
As to `Cc1cc(N2CCN(c3nc(N4CCOCC4)nc4ccccc34)CC2)c2ccccc2n1`, the z-score was 0.213.
`Cc1cc(-c2n[nH]c(=S)n2/N=C/C(Cl)=C/c2ccccc2)n[nH]1` showed a z-score of -0.527.
In turn, `Cc1ccsc1/C=C(\C#N)C(=O)NCc1ccco1` returned a z-score of -0.0871.
In the case of `COC(=O)c1cccc(NC(=O)c2cnoc2C)c1`, the z-score was -0.126.
With `CCOC(=O)C1CCCN(Cc2nc(N)nc(Nc3ccc(Cl)cc3)n2)C1` (configuration not stated), the z-score is -0.508.
In the case of `Cc1cc2n(n1)C(c1cn(-c3ccccc3)nc1C)Nc1ccccc1-2` (configuration not stated), the z-score is -2.98.
Take `COc1ccccc1/C=C/C(=O)NC(=S)N(C)C1CCCCC1`: the z-score is 4.46 (active).
As for `CC(C)=C1C2CCC1C1C(=O)N(c3nc(-c4ccc(C(C)C)cc4)c(C)s3)C(=O)C21` (configuration not stated), the z-score is -0.0235.
Then `CCCC(=O)NC(=S)Nc1ccc(Cl)cn1`, with 0.131; and `Cc1ccc(CSc2ncnc3c2cnn3-c2ccccc2)cc1`, with 0.333.
The compound `COc1ccc(C)cc1NC(=O)C(Sc1ccccc1)c1ccccc1` (configuration not stated) yielded a z-score of 0.296.
The compound `CCCc1nn(C)c2c(=O)[nH]c(-c3ccccc3OCC)nc12` yielded a z-score of -0.237.
